Experimental data from ChEMBL document CHEMBL4513216, “Probing the Open Global Health Chemical Diversity Library for Multistage-Active Starting Points for Next-Generation Antimalarials” (ACS Infect Dis, 2020).
The whole screen tested about 65,000 compounds, of which about 2,100 (3.2%) showed an effect of 50% or more. The median lay at about -52%. The sample holds strong results, similar compounds and a random draw of the others, so the mix is not that of the screen.

system: Plasmodium falciparum; test: Screen against P. falciparum Asexual Blood Stage (ABS), at 5uM; assay type: functional, Dd2; settings: tested at 5 uM

Row | SMILES | INHIBITION [%]
1 | COc1ccccc1CNCc1nn(-c2ccccc2)c2c1CCC2 | 81.6
2 | O=C1[C@H]2CN(Cc3ccncc3)C[C@H]2CN1c1cncnc1 | -49.7
3 | CC(C)(C)CNCC1(O)CCCN(Cc2ccccc2F)C1=O (stereo not drawn) | 84.5
4 | c1ccc(-c2cc(CN3C[C@H]4CC[C@H]3C4)on2)cc1 | 5.39
5 | Cc1cccc(CN2C[C@@H]3OCCN(c4cnccn4)[C@@H]3C2)n1 | 4.89
6 | COCCN1C[C@@H]2[C@@H](OC)CCN(Cc3ccncc3)[C@@H]2C1 | 24.3
7 | COCCN1CC[C@H]2OCC[C@@H](C(=O)Nc3cccnc3)[C@@H]2C1 | -67.2
8 | CCc1cc(N2CCC(NC3CN4CCC3CC4)CC2)nc(N(C)C)n1 (stereo not drawn) | -25.1
9 | Cc1noc(C)c1C(=O)N1CCOC2(COCCN(C(C)C)C2)C1 (stereo not drawn) | -57.3
10 | Cc1noc(C)c1CNCc1ccccc1N(C)C1CCN(C)CC1 | 73.6
11 | c1cncc(OC[C@@]23CCO[C@@H]2CCN(Cc2cccs2)C3)c1 | -5.17
12 | CCOc1cccc(C(C)NCc2ccc(OC)c(OC)c2OC)c1 (stereo not drawn) | 77.6
13 | COc1ccc(OC)c(C2SCC(=O)Nc3n[nH]cc32)c1 (stereo not drawn) | -130
14 | Cc1ccc(-n2nnc(CC(=O)N3CCN(C4CC4)CC3)c2C)cc1 | -35.9
15 | Cc1cc(N(C)C)nc(N2CCCC2c2cccnc2)n1 (stereo not drawn) | -15.1
16 | O=C(c1onc2ccccc12)N1CCC2(CCCNC2)C1 (stereo not drawn) | -59.1
17 | COc1nc(C)ccc1CNc1cc(N2CCCC2CO)ncn1 (stereo not drawn) | -50.3
18 | COc1cc(C2SCC(=O)Nc3ccsc32)cc(OC)c1O (stereo not drawn) | -46.5
19 | COCC1CC2(CCN(Cc3ccoc3)CC2)CN1C(C)C (stereo not drawn) | 71.6
20 | O=C(c1ccoc1)N1CCC2(CC1)C(=O)N(CC1CC1)c1ccccc12 | 74.7
21 | N[C@@H]1CCC[C@@H](Oc2ccc(F)cc2Oc2ccccc2)[C@@H]1O | 77.4
22 | CN(C)CCN1CCN(Cc2nccs2)Cc2cccnc21 | 5.69
23 | COCc1cn(C[C@H]2CC3CCN2C[C@@H]3C(=O)Nc2ccccc2)nn1 (stereo partly drawn) | -106
24 | COCCN1CCc2cc(C(=O)NC(C)C)c(NCC(C)C)nc2CC1 | 78.9
25 | O=C(Nc1ccccc1)C1=NOC2(CCNCC2)C1 | -53.9
26 | CCN1CCC2(COCc3cnc(-c4cccnc4)nc32)C1 (stereo not drawn) | -76.4

Row | SMILES | INHIBITION [%]
27 | Cc1cccc(CN2C[C@@H]3OCCN(S(=O)(=O)N(C)C)[C@@H]3C2)n1 | -43.1
28 | CCC1CN(C(=O)c2ccc(Cl)cc2O)CCN1C(C)C (stereo not drawn) | 73.3
29 | O=C(NCC1CC1)C1CCC2(CCNCC2)C1 (stereo not drawn) | -31.3
30 | Cc1noc(C)c1CN1CCCC2(CCN(C(=O)C3CC3)C2)C1 (stereo not drawn) | 12.9
31 | Cn1ncc(NCc2cccc(OCC(F)(F)F)c2)c(Cl)c1=O | -44.7
32 | O=C(C1CC=CC1)N1CCC2(CC1)CNCCO2 | -57.4
33 | COCCN1CCN(Cc2cccnc2)[C@H]2CS(=O)(=O)C[C@H]21 | -9.43
34 | NC1CCCCN(Cc2cc(-c3ccccc3OC(F)(F)F)no2)C1 (stereo not drawn) | 71.1
35 | Cn1ccc2c(C(=O)NC3CN4CCC3CC4)cccc21 (stereo not drawn) | 3.44
36 | O=C(c1cc2cc(F)ccc2[nH]1)N1CCC(Nc2ccc(F)cc2)CC1 | -1.01
37 | Cc1noc(C)c1CN1CC[C@@H]2O[C@@H](COCC(C)C)CC[C@@H]21 | -49.5
38 | Cc1nn(C)c(C)c1CCn1cncc1-c1ccc2c(c1)CC(C)N2C (stereo not drawn) | 82.6
39 | Cc1nc(CC(=O)N2CCN(C(C)c3ccccc3F)CC2)cs1 (stereo not drawn) | -60.5
40 | CC(C)CNC(=O)C1(Cc2ccccc2-c2cccs2)CCNC1 (stereo not drawn) | 71.7
41 | CCc1ccc(CN(CCN(C)C)Cc2ccc(C)s2)nc1 | 91.9
42 | Cc1nc(C2(NCC(=O)NC(=O)Nc3ccccc3)CCCCC2)no1 | -126
43 | NC1CCc2nc(-c3ccncc3)nc(Nc3cccc(F)c3)c2C1 (stereo not drawn) | 84.2
44 | Cc1nc(CN2CCCC(CCc3ccc(F)c(F)c3)C2)c[nH]1 (stereo not drawn) | 81.9
45 | CC(C)(C)n1cc(C2=CCN(CCc3ccccn3)CC2)cn1 | 45.2
46 | CN1CCN(Cc2ccoc2)Cc2cccnc21 | -116
47 | CC(C)NC(=O)C1(Cc2ccccc2-c2ccccc2)CCCNC1 (stereo not drawn) | 76.7
48 | c1ccc(CO[C@@H]2C[C@H]3CN(c4ncccn4)CCN3C2)nc1 | -38.6
49 | OC1(CN2CCC(Oc3cccc(C(F)(F)F)c3)CC2)CCNC1 (stereo not drawn) | 90.3
50 | CC(C)N1CCO[C@H]2CN(Cc3cc[nH]n3)C[C@H]21 | -62.4
51 | c1cnc(NCc2cncc3c2CCN(CC2CC2)C3)nc1 | -95
52 | Cc1ccc(C(=O)N2C[C@@H]3CCN(C(C)C)C[C@@H]3C2)cn1 | -25

Row | SMILES | INHIBITION [%]
53 | Cc1c(CC(=O)N2CCN(C(C)C)CC2)nnn1-c1ccccc1 | -40.6
54 | CCOc1ccc(-c2cc(CCN)ccc2OC)cc1 | -58
55 | Cc1cc(C)c(CNc2ncnc3ccsc23)c(=O)[nH]1 | -52
56 | NC(=O)CC1CC2(CCNCC2)c2cc(F)ccc21 (stereo not drawn) | -82.7
57 | CC1=NOC2(CCN(Cc3c[nH]c4ccccc34)CC2)C1 | -17.9
58 | COc1cc(CNC(C)Cn2ccnc2)cc2c1OCO2 (stereo not drawn) | -46.3
59 | O=C(O)[C@]12CCCN(C3CCOC3)C[C@H]1CN(c1ncccn1)C2 (stereo partly drawn) | -128
60 | COc1cccc(CN2CCC(CO)(Cc3ccc(Cl)cc3)CC2)c1O | 89.5
61 | CN(CCc1cccc2ccccc12)Cc1nc(N)nc(N(C)C)n1 | 92.2
62 | Brc1ccc(C2(CNCc3cc[nH]c3)CCOCC2)cc1 | 74.5
63 | COc1ccccc1CC(C)N(C)CCS(C)(=O)=O (stereo not drawn) | 1.1
64 | c1ccc(CN2C[C@@H]3COC[C@]3(COCC3CCOCC3)C2)nc1 | -61.3
65 | CC(Cn1cccn1)NCc1csc(-c2cccs2)n1 (stereo not drawn) | -268
66 | c1ccc(CN2CCC3(CC2)CC(Nc2nccs2)CO3)nc1 (stereo not drawn) | 75
67 | CC(C)N1CCC2(CCN(C(=O)c3cccnc3)CC2)C1 | 5.83
68 | CCc1nccn1CCNC1CCN(c2nc3ccc(Cl)cc3s2)CC1 | 85.7
69 | Cc1cc(C)c(CNCC(O)c2ccc(F)c(F)c2)c(C)c1 (stereo not drawn) | 93
70 | CCn1ccnc1CN1CCN(C(C)C)CC1C (stereo not drawn) | -35.9
71 | CNC(=O)[C@@]12CCO[C@@H]1CCN(Cc1c(C)noc1C)C2 | -74.2
72 | Cc1noc(C)c1CN1C[C@@H]2CCCO[C@@H]2[C@H](NS(C)(=O)=O)C1 | -59.8
73 | Cc1ccc2nc(C)cc(C(=O)N[C@H]3COC[C@@H]3N3CCOCC3)c2c1 | -169
74 | CN1CCN([C@H]2COC[C@@H]3CN(Cc4cccnc4)C[C@@H]32)CC1 | -11.2
75 | Cn1cc(CN2CCCC(CCc3ccccc3C(F)(F)F)C2)cn1 (stereo not drawn) | 87.9
76 | Cc1cc(C2CCCN(CC(=O)Nc3nc4c(s3)CCC4)C2)n[nH]1 (stereo not drawn) | 86.9
77 | Cc1nc(CN2CCO[C@H]3CN(C(=O)c4ccncc4)C[C@H]32)cs1 | -109
78 | O=C(c1[nH]c2ccc(Cl)cc2c1Cl)N1CCC2(CC1)OCCO2 | -37.1

Row | SMILES | INHIBITION [%]
79 | CC(=O)c1cc(CC(=O)N2CCN(CCOc3ccccc3)CC2)cs1 | 7.62
80 | Cn1cc(CN2C[C@@H]3CCC[C@@H](OCc4cccnc4)[C@@H]3C2)cn1 | -74.7
81 | Cc1ccc(C(=O)N2C[C@@H]3OCCN(C)[C@@H]3C2)cn1 | -12.2
82 | CN1CCCC(Cc2cncc(Br)c2)CC1 (stereo not drawn) | -65
83 | COc1cc(CNCC(O)c2ccccc2F)cc2c1OCO2 (stereo not drawn) | 78
84 | COc1ccc(-c2ccccc2CCN)c(OC)c1 | 81.6
85 | Cc1noc(C)c1CN(Cc1cccnc1)C1CN2CCC1CC2 (stereo not drawn) | -110
86 | CN1CC[C@H]2[C@H](C[C@@H](CN3CCCC3)N2c2nccs2)C1 | 73.7
87 | NCC1(c2cccc(F)c2)CCOCC1 | 2.49
88 | O=C(COc1cccc(F)c1)N1C[C@@H](O)[C@H](N2CCCC2)C1 | -133
89 | c1cncc(O[C@H]2CC[C@H]3[C@H]2OCCN3C2CCC2)c1 | -27.2
90 | COCCCNc1c(C#N)c2c(c3nncn13)CN(C)CC2 | -104
91 | COC[C@H]1CCC[C@]12CN(Cc1cccc(C)n1)CCO2 | -25.5
92 | Cn1cc(CN2CCC[C@]3(C[C@H](Oc4ccccn4)CO3)C2)cn1 | -23.8
93 | COc1ccc(Cl)cc1CC(=O)N1CCN(CC(C)(C)O)CC1 | -155
94 | CCN1CCCC12CCCN(c1ncccn1)C2 (stereo not drawn) | -31.8
95 | CO[C@H]1CN(CC2CCOCC2)[C@@H]2CCCO[C@H]12 | -48.2
96 | CC(C)CCC(=O)N1CCC2(CC1)OCCO2 | -8.85
97 | CNC(=O)[C@H]1C[C@@H]2CN(C(=O)c3ccc(C)nc3)C[C@@H]2N1C | -35.1
98 | COCCN1CCN(Cc2ccco2)Cc2ccc(C)nc21 | -85
99 | O=C(c1ccco1)N1CCO[C@@H]2CNCC[C@@H]2C1 | -138
100 | CCN1CCC(c2cncc(N(C)C)n2)CC1 | -163
101 | Cc1noc(C)c1CN1CCCC2(CCN(CC3CCCC3)C2)C1 (stereo not drawn) | 83.1
102 | CC(C)=CCN1CCC2(CC1)CC(=O)N(Cc1cc(F)cc(F)c1)C2 | 75
103 | Cc1ccc(CN2CCC3(CCN(Cc4ccncc4)CC3)CC2)cc1 | 78.3
